Compounds without any hit were thinned out: in the full panel of roughly 83,000, 20% have a hit.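 Percent growth is the endpoint: 0 to 100 indicates growth inhibition (40 means 60% inhibition), 0 means no net growth, and negative values indicate cell death.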 A number with no mark means an inactive call. Activity calls are given as the source filed them. Rule for the calls: active = growth percent below 10; inactive = the rest.

Experiment in all cases: NCI-60 one-dose screen, 48 h (100 = growth as untreated, 0 = no growth, -100 = all killed)
What all share (settings): 10 µM

The test system of test [1] is HCT-15 colon.
The test system of test [2] is HT29 colon.
In test [3] the test system is SNB-75 CNS.
Test [4] deals with SNB-19 CNS.
Test [5] concerns U251 CNS.
Test [6] concerns PC-3 prostate.
Test [7] deals with SK-MEL-5 melanoma.
Test [8] relates to UACC-62 melanoma.
For test [9], the system named is LOX IMVI melanoma.
Test [10] has as its system SK-MEL-28 melanoma.
The subject of test [11] is SK-MEL-2 melanoma.
Test [12] concerns SN12C renal.
Test [13] relates to UO-31 renal.
Test [14] has as its system TK-10 renal.
Test [15] relates to ACHN renal.
Test [16] has as its system CAKI-1 renal.
Test [17] deals with A498 renal.
In test [18] the test system is CCRF-CEM leukemia.
Test [19] has as its system MOLT-4 leukemia.

For the molecule `Oc1ccccc1-c1nnc(Cn2c(Cc3cccc4ccccc34)nc3ccccc32)o1`, the growth was 94% in test [1]; 102% in test [2]; 88.8% in test [3]; 87.1% in test [4]; 99.2% in [5]; 89.5% in test [6]. Also, the growth is 96.3% in test [7]; 88.7% in test [8]; 89.3% in [9]; 103% in test [10]; 83.1% in test [11]; 94.5% in test [12]. The growth in test [13] was 63%; in test [14] it was 99.2%; in test [15], 93.9%; in test [16], 94.3%; in test [17], 106%; in test [18], 99.4%. Moreover, the growth in test [19] is 90.9%.

With `COc1ccccc1NC1=C(N2CCCCC2)C(=O)c2ccccc2C1=O`, the growth in [1] was 86.1%; in test [2], 70.6%; in [3] it was 71.1%; in test [4], 90.2%; in [5], 84.5%; in test [6], 33.5%. In addition, the growth in test [7] was 69%; in test [8] it was 81.4%; in test [9], 86.8%; in test [10], 96.1%; in test [11], 98.2%; in test [12], 84.6%. Further, the growth in [13] was 75.3%; in [14] it was 96.2%; in test [15], 88%; in [16] it was 85.8%; in test [17] it was 39.4%; in test [18], 72.5%. Besides, the growth in [19] is 58.8%.

Regarding `Cc1cc(C)c2c(Nc3ncnc4c3sc3nc(C)cc(C)c34)n[nH]c2n1`, the growth in [1] was 93.2%; in [2], 102%; in test [3], 94.4%; in test [4], 95.8%; in [5], 99.4%; in test [6] it was 88.4%. For the same molecule, the growth was 99.1% in [7]; 95.4% in test [8]; 95.5% in test [9]; 94.5% in test [10]; 114% in [11]; 99.3% in [12]. The growth in test [13] was 90.9%; in test [14], 104%; in [15], 93.6%; in [16], 101%; in test [17], 92.3%; in [18], 95.3%. Also, in test [19], the growth is 94.1%.

As to `COc1ccc(C(=O)/C=C/c2cc(-c3ccc4c(c3)OCO4)n[nH]2)cc1OC`, the growth in test [1] is 52.1%; in test [2], 36.4%; in test [3], 60.3%; in test [4], 47.1%; in [5] it was 31.8%; in test [6] it was 48.4%. The growth is 81.7% in test [7]; 88.9% in test [8]; 47.5% in test [9]; 103% in test [10]; 84.4% in test [11]; 60.3% in test [12]. Moreover, the growth in [13] is 44.4%; in test [14] it was 62.8%; in [15], 76.3%; in test [16], 38.1%; in test [17], 41.9%; in test [18] it was 21.6%. Besides, in test [19], the growth is -9.67% (active).

On to `COc1cc(-c2nc3ccc(C)cc3[nH]2)ccc1OCc1nnc(-c2ccc(CC(C)C)cc2)o1`, for which the growth in test [1] was 73.8%; in test [2] it was 73.3%; in [3], 83.9%; in test [4], 94.6%; in test [5], 75.6%; in test [6] it was 88.1%. Further, the growth in test [7] is 85.7%; in test [8], 90.3%; in [9] it was 103%; in test [10], 87.8%; in test [11], 97.3%; in test [12], 92%. Also, the growth was 77.8% in test [13]; 119% in test [14]; 107% in test [15]; 95.1% in test [16]; 81.8% in test [17]; 80.3% in test [18]. Further, the growth in [19] is 82.4%.

Regarding `Cc1ccc(NC(=O)/C=N/O)cc1C`, the growth in [1] was 98.1%; in test [2], 102%; in [3] it was 84.4%; in test [4], 102%; in [5] it was 89.8%; in test [6] it was 86.5%. The growth in test [7] was 97.6%; in [8] it was 95.4%; in test [9], 101%; in [10] it was 104%; in test [11] it was 103%; in test [12], 103%. The growth in [13] was 71.6%; in [14], 122%; in test [15], 99.1%; in [16], 92.1%; in [17], 3.77% (active); in [18], 90%. Also, in [19], the growth was 85.7%.

For the molecule `CCN(CC)CCn1c(=N)n(CC(O)c2ccc(Cl)c(Cl)c2)c2ccccc21` (configuration not stated), the growth in test [1] was 51.2%; in [2], 20.1%; in [3], 71.8%; in test [4], 102%; in test [5], 69.7%; in test [6] it was 80.8%. The growth in test [7] was 55.6%; in test [8], -30.5% (active); in [9], 76.1%; in test [10] it was 10.4%; in [11] it was 96.8%; in test [12], 83.3%. Moreover, the growth is 64.3% in test [13]; 87.1% in [14]; 71.5% in [15]; 75.4% in test [16]; 52.5% in test [17]; 78.9% in [18]. Besides, the growth in test [19] is 79.7%.

`CCOC(=O)/C(C#N)=C(/C)C1CC1`: the growth was 98.6% in test [1]; 112% in test [2]; 87.7% in test [3]; 110% in test [4]; 100% in [5]; 97.3% in [6]. For the same molecule, the growth is 99.6% in [7]; 107% in test [8]; 106% in [9]; 106% in [10]; 111% in [11]; 107% in [12]. For the same molecule, the growth is 88.3% in test [13]; 116% in [14]; 105% in test [15]; 104% in test [16]; 94.1% in test [17]; 103% in test [18]. In addition, in [19], the growth was 114%.

(Values after PubChem BioAssay (NCI).)
